# Data published in the supplement of paper PMC4466140.
# Target: AgAbp1
# Assay: SPOT peptide array binding signal intensity (averaged, normalized) (arbitrary units (background-subtracted, floor 0; scale differs between SH3 domains)); higher = stronger binding of the SH3 domain to the peptide
# How it was run: (§1)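 Four yeast species supplied the SH3 domains, which were expressed as GST fusions in E. coli BL21(DE3) and purified on glutathione Sepharose. Incubation with cellulose membranes carrying synthetic 15-mer peptides, cysteines exchanged for serines, ran overnight at 4°C at 10 μg/ml in TBS-based blocking buffer. Binding signal is reported as normalized, background-subtracted spot intensity averaged over replicates, in arbitrary units not shared between domains.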
row,Binder,SPOT peptide array binding signal intensity
1,VNIPSPSSSPPPIPK,8

# Target: AgBbc1
# Assay: as above
# How it was run: as §1
row,Binder,SPOT peptide array binding signal intensity
1,VNIPSPSSSPPPIPK,≤ 0

# Target: AgBem1-D1
# Assay: as above
# How it was run: as §1
row,Binder,SPOT peptide array binding signal intensity
1,VNIPSPSSSPPPIPK,28

# Target: AgBzz1-D1
# Assay: as above
# How it was run: as §1
row,Binder,SPOT peptide array binding signal intensity
1,VNIPSPSSSPPPIPK,≤ 0

# Target: AgBzz1-D2
# Assay: as above
# How it was run: as §1
row,Binder,SPOT peptide array binding signal intensity
1,VNIPSPSSSPPPIPK,5

# Target: AgCyk3
# Assay: as above
# How it was run: as §1
row,Binder,SPOT peptide array binding signal intensity
1,VNIPSPSSSPPPIPK,0.5

# Target: AgFus1
# Assay: as above
# How it was run: as §1
row,Binder,SPOT peptide array binding signal intensity
1,VNIPSPSSSPPPIPK,0.5

# Target: AgHof1
# Assay: as above
# How it was run: as §1
row,Binder,SPOT peptide array binding signal intensity
1,VNIPSPSSSPPPIPK,≤ 0

# Target: AgHse1
# Assay: as above
# How it was run: as §1
row,Binder,SPOT peptide array binding signal intensity
1,VNIPSPSSSPPPIPK,20.5

# Target: AgLsb1
# Assay: as above
# How it was run: as §1
row,Binder,SPOT peptide array binding signal intensity
1,VNIPSPSSSPPPIPK,≤ 0

# Target: AgLsb4
# Assay: as above
# How it was run: as §1
row,Binder,SPOT peptide array binding signal intensity
1,VNIPSPSSSPPPIPK,≤ 0

# Target: AgMyo5
# Assay: as above
# How it was run: as §1
row,Binder,SPOT peptide array binding signal intensity
1,VNIPSPSSSPPPIPK,2570

# Target: AgNbp2
# Assay: as above
# How it was run: as §1
row,Binder,SPOT peptide array binding signal intensity
1,VNIPSPSSSPPPIPK,≤ 0

# Target: AgRvs167
# Assay: as above
# How it was run: as §1
row,Binder,SPOT peptide array binding signal intensity
1,VNIPSPSSSPPPIPK,0.5

# Target: AgSho1
# Assay: as above
# How it was run: as §1
row,Binder,SPOT peptide array binding signal intensity
1,VNIPSPSSSPPPIPK,≤ 0

# Target: AgSla1-D1-D2
# Assay: as above
# How it was run: as §1
row,Binder,SPOT peptide array binding signal intensity
1,VNIPSPSSSPPPIPK,8

# Target: AgSla1-D3
# Assay: as above
# How it was run: as §1
row,Binder,SPOT peptide array binding signal intensity
1,VNIPSPSSSPPPIPK,≤ 0

# Target: CaAbp1-D1
# Assay: as above
# How it was run: as §1
row,Binder,SPOT peptide array binding signal intensity
1,VNIPSPSSSPPPIPK,5

# Target: CaAbp1-D2
# Assay: as above
# How it was run: as §1
row,Binder,SPOT peptide array binding signal intensity
1,VNIPSPSSSPPPIPK,9

# Target: CaBbc1
# Assay: as above
# How it was run: as §1
row,Binder,SPOT peptide array binding signal intensity
1,VNIPSPSSSPPPIPK,≤ 0

# Target: CaBem1-D1
# Assay: as above
# How it was run: as §1
row,Binder,SPOT peptide array binding signal intensity
1,VNIPSPSSSPPPIPK,10

# Target: CaBzz1-D1
# Assay: as above
# How it was run: as §1
row,Binder,SPOT peptide array binding signal intensity
1,VNIPSPSSSPPPIPK,34

# Target: CaBzz1-D2
# Assay: as above
# How it was run: as §1
row,Binder,SPOT peptide array binding signal intensity
1,VNIPSPSSSPPPIPK,4.75

# Target: CaCyk3
# Assay: as above
# How it was run: as §1
row,Binder,SPOT peptide array binding signal intensity
1,VNIPSPSSSPPPIPK,≤ 0

# Target: CaFus1
# Assay: as above
# How it was run: as §1
row,Binder,SPOT peptide array binding signal intensity
1,VNIPSPSSSPPPIPK,47.5

# Target: CaHof1
# Assay: as above
# How it was run: as §1
row,Binder,SPOT peptide array binding signal intensity
1,VNIPSPSSSPPPIPK,0.5

# Target: CaHse1
# Assay: as above
# How it was run: as §1
row,Binder,SPOT peptide array binding signal intensity
1,VNIPSPSSSPPPIPK,≤ 0

# Target: CaLsb1
# Assay: as above
# How it was run: as §1
row,Binder,SPOT peptide array binding signal intensity
1,VNIPSPSSSPPPIPK,≤ 0

# Target: CaLsb4
# Assay: as above
# How it was run: as §1
row,Binder,SPOT peptide array binding signal intensity
1,VNIPSPSSSPPPIPK,≤ 0

# Target: CaMyo5
# Assay: as above
# How it was run: as §1
row,Binder,SPOT peptide array binding signal intensity
1,VNIPSPSSSPPPIPK,1400

# Target: CaNbp2
# Assay: as above
# How it was run: as §1
row,Binder,SPOT peptide array binding signal intensity
1,VNIPSPSSSPPPIPK,19.5

# Target: CaRvs167
# Assay: as above
# How it was run: as §1
row,Binder,SPOT peptide array binding signal intensity
1,VNIPSPSSSPPPIPK,≤ 0

# Target: CaRvs167-3
# Assay: as above
# How it was run: as §1
row,Binder,SPOT peptide array binding signal intensity
1,VNIPSPSSSPPPIPK,2.25

# Target: CaSho1
# Assay: as above
# How it was run: as §1
row,Binder,SPOT peptide array binding signal intensity
1,VNIPSPSSSPPPIPK,2

# Target: CaSla1-D1-D2
# Assay: as above
# How it was run: as §1
row,Binder,SPOT peptide array binding signal intensity
1,VNIPSPSSSPPPIPK,≤ 0

# Target: CaSla1-D3
# Assay: as above
# How it was run: as §1
row,Binder,SPOT peptide array binding signal intensity
1,VNIPSPSSSPPPIPK,1.25

# Target: ScAbp1
# Assay: as above
# How it was run: as §1
row,Binder,SPOT peptide array binding signal intensity
1,VNIPSPSSSPPPIPK,≤ 0
